Experimental data reported in PubChem BioAssay AID485344 (National Center for Advancing Translational Sciences (NCATS), 2010).
Hit rate of the full screen: of about 340,000 compounds, about 6,900 (2%) were called active. Many of the other results were omitted from the sample, so actives are more common in it than they were. Values without a mark were called inactive. Rule as the data show it: active = inhibition above about 30%; inactive = below that, where a call was filed.
Also: 0% is about no effect.

Each compound was assayed against D(2) dopamine receptor (Homo sapiens) (UniProt P14416) (assay: HTS Assay for Allosteric Antagonists of the Human D2 Dopamine Receptor: Primary Screen for Antagonists). Settings: HEK293 TREx D2 cells, calcium flux, dopamine EC80; at 10 µM; stronger effect = higher value.
Sequence of D(2) dopamine receptor (Homo sapiens) (P14416 whole entry, looked up): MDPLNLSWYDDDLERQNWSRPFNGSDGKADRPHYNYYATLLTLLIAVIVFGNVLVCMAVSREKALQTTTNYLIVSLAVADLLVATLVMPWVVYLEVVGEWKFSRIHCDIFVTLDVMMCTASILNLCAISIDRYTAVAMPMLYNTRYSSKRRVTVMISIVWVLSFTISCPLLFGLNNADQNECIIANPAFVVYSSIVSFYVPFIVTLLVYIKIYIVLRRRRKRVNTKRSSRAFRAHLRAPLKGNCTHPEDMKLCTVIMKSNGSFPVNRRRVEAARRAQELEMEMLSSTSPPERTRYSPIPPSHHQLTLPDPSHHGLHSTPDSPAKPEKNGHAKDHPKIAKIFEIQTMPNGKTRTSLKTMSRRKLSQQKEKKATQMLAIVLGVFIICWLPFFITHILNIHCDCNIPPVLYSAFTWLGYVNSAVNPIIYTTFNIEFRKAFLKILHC
Procedure, shortened: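 Read-out: kinetic calcium fluorescence (1 cycle/s) in inducible HEK293 T-REx D2 cells after an EC80 dopamine addition that followed 180 s compound preincubation. Loss of the dopamine response indicates antagonism.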
`Cc1ccc(S(=O)(=O)Nc2nc(CN3CCOCC3)nc3sc(C)c(C)c23)cc1` showed an inhibition of -2.97%. `O=S(=O)(NCCCCCCNS(=O)(=O)c1c(F)cccc1F)c1ccc2c(c1)OCCO2` was tested, and the inhibition was -4.68%. With `O=C(COc1ccccc1F)NC1CC1` the inhibition was -13.9%. Compound `O=S(=O)(NCCS(=O)(=O)N1CCN(c2ccccc2)CC1)c1ccc(F)cc1` has an inhibition of -7.02%. For `O=C(CSc1ccccc1)Nc1cccc(S(=O)(=O)N2CCCCC2)c1`, the inhibition was 0.706%. `COc1cccc(CNC(=O)CCC2CCCN(C(=O)c3ccoc3C)C2)c1` (stereo not drawn) gave an inhibition of -10.4%. Compound `CC(=O)Nc1ccc(/C=N/NC(=O)c2cccs2)cc1` has an inhibition of -20.3%. `CCOc1cc(/C=C/C(=O)OCC(=O)NCCN2C(=O)CSC2=O)ccc1OCC(C)C` showed an inhibition of 2.85%. In the case of `Cc1ccc2c(c1)C1CN(C)CCC1N2S(=O)(=O)c1cccc(F)c1` (stereo not drawn), the inhibition is reported as -6.37%. In the case of `COc1cccc(CNC(=O)Cc2csc(Nc3nc(=S)[nH]c4ccccc34)n2)c1`, the inhibition is reported as -15.6%. With `CC1CCCN(CC(=O)Nc2cc(Cl)ccc2Oc2ccccc2)C1` (stereo not drawn) the inhibition was -9.74%. In the case of `COc1ccc(N(CC(=O)N/N=C/c2cccc3c2OCCO3)S(=O)(=O)c2ccc(NC(C)=O)cc2)cc1`, the inhibition is reported as 44.5% (active). `CC1(C(=O)OCC(=O)Nc2ncc(Cl)cc2Cl)CC1(Cl)Cl` (stereo not drawn) gave an inhibition of 11.7%. In the case of `COc1cccc(OCCCN2CCCCCC2)c1`, the inhibition is reported as -12.6%. With `N#Cc1ccc(C2=CC(=O)C[C@H](c3ccc(Cl)cc3)C2)cc1` the inhibition was -1.65%. Compound `COc1cccc(-n2c(Cc3cc(=O)[nH]c(=O)[nH]3)nnc2SCC(=O)Nc2ccccc2)c1` has an inhibition of -4.57%. In the case of `CCN1C(=O)/C(=C\N2CCN(c3cccc(Cl)c3)CC2)SC1=S`, the inhibition is reported as -0.63%. In the case of `CC(C)=C(NC(=O)c1ccccc1)C(=O)N/N=C(\C)c1ccccc1O`, the inhibition is reported as 62.7% (active). For `O=C(O)c1cc(S(=O)(=O)Nc2ccc3cn[nH]c3c2)ccc1Br`, the inhibition was -28.4%. In the case of `Cc1ccc(C)c(NC(=O)CN(C)C(=O)c2ccc3ncsc3c2)c1`, the inhibition is reported as 17.4%. `Cn1nnnc1SCC(=O)Nc1nc2ccccc2s1` gave an inhibition of 5.01%. For `O=C1c2oc3ccccc3c(=O)c2C(c2cccc(O)c2)N1c1ccccn1` (stereo not drawn), the inhibition was 30.8% (active). For `Cc1ccc(-c2nc(CSCC(=O)NC3CCN(Cc4ccccc4)CC3)c(C)o2)cc1`, the inhibition was 47.3% (active). With `COc1ccc(Cc2nnc(SCC(=O)N(c3ccccc3)C(C)C)n(N)c2=O)cc1` the inhibition was -8.57%. For `CCC(C)C(N=C1NS(=O)(=O)c2ccccc21)C(=O)N1CCC(C)CC1` (stereo not drawn), the inhibition was 17%. `Cc1c(C(=O)Nc2cccc(-c3nnc4n3CCCCC4)c2)oc2ccccc12` was tested, and the inhibition was 60% (active). `CCOc1ccc(NS(=O)(=O)c2ccc(Cl)c(C(=O)N(C)Cc3cccnc3)c2)cc1` showed an inhibition of 10.8%. In the case of `Cc1cc(C)n2nc(C(=O)OCC(=O)N(CCC#N)c3ccc(F)cc3)nc2n1`, the inhibition is reported as -5.33%. `CCOCc1c(C(=O)N2CCN(Cc3ccc(Br)s3)CC2)oc2ccccc12` was tested, and the inhibition was 32.1% (active). With `COc1ccc(OC)c(NC(=S)N2CCc3ccccc3C2)c1` the inhibition was 16.6%. In the case of `COc1ccc(S(=O)(=O)Nc2cc(C)on2)cc1NC(C)=O`, the inhibition is reported as 15.7%. `CC(C)COc1ccc(C(=O)OCC(=O)NCCC2=CCCCC2)cc1` gave an inhibition of 5.26%. `COc1cccc(N2CC(NC(=O)c3ccc4ccccc4c3)CC2=O)c1` (stereo not drawn) was tested, and the inhibition was 34.4% (active). `CC(=O)Nc1ccc(SC[C@H](Cc2ccccc2)N2CC[C@@H](C)CCC2=O)cc1` gave an inhibition of 6.05%. In the case of `O=C(CN1CCCCCC1)Nc1ccc(S(=O)(=O)N2CCCCC2)cc1`, the inhibition is reported as -6.5%. `Cc1ccc(S(=O)(=O)Nc2nc3ccccc3s2)cc1[N+](=O)[O-]` gave an inhibition of -1.44%. For `Cc1ccc(S(=O)(=O)CCC(=O)Nc2nnc(CC(C)C)s2)cc1`, the inhibition was -13.3%. For `Cc1ccc(CN2CC(C(=O)NNC(=O)Cn3ccc(C(F)(F)F)n3)CC2=O)cc1` (stereo not drawn), the inhibition was 9.85%. For `CC(=O)Nc1ccc(NC(=O)C(C)OC(=O)c2ccccc2C(=O)c2ccc(Cl)c([N+](=O)[O-])c2)cc1` (stereo not drawn), the inhibition was 36.3% (active). Compound `O=C(CN1C(=O)c2cccnc2Oc2ccc(Cl)cc21)NCCc1ccccc1` has an inhibition of 10.8%. `Cc1cccc(NC(=O)CN2CCN(CC(=O)NCC3(N4CCCCC4)CCCCC3)CC2)c1C` was tested, and the inhibition was 6.75%. For `CC(C)c1ccc(OCC(O)CN2CCN(c3ccccn3)CC2)cc1` (stereo not drawn), the inhibition was 74.5% (active). Compound `Cc1ccc(S(=O)(=O)N2[C@@H](c3cccc(Cl)c3)C(C(=O)O)=CC[C@H]2c2ccc(Cl)c(Cl)c2)cc1` has an inhibition of -1.92%. With `CSCCC(NC(=O)c1ccc(Cl)cc1Cl)C(=O)NNC(=O)c1csc(N2CCOCC2)n1` (stereo not drawn) the inhibition was 33.7% (active). For `CC(C)c1ccc(NC(=O)Cn2ncc3ccccc32)cc1`, the inhibition was 32.4% (active). In the case of `S=C(Nc1cccc(Cl)c1)Nc1ccc2c(c1)OCCO2`, the inhibition is reported as 3.88%. With `COc1ccccc1C(=O)NCC(=O)NCCSc1ccc(Br)cc1` the inhibition was -18.2%. `O=C(O)Cc1sc(-c2ccc(C(=O)O)cc2)nc1-c1ccccc1` was tested, and the inhibition was 32.7% (active). With `CCN(CC)c1ccc(NC(=O)CN2C(=O)NC3(CCc4ccccc43)C2=O)cc1` (stereo not drawn) the inhibition was 2.26%. With `CC(CCc1ccccc1)NCC(O)c1cccc([N+](=O)[O-])c1` (stereo not drawn) the inhibition was 58.8% (active). In the case of `CC(=O)Nc1ccc(NC(=O)CSc2nnc(C3CC3)n2-c2ccccc2)cc1`, the inhibition is reported as 2.45%. With `Cc1cc(C)nc(NC(=O)C(C)N2C(=O)c3ccccc3C2=O)n1` (stereo not drawn) the inhibition was 35.4% (active). `CNS(=O)(=O)c1cccc(C(=O)OCC(=O)N2c3ccccc3NC(=O)C2(C)C)c1` was tested, and the inhibition was -3.21%. Work on `O=C(CNS(=O)(=O)c1ccccc1)N1CCN(C(=O)c2ccco2)CC1` yielded an inhibition of -2.75%. Work on `O=[N+]([O-])c1ccc(NCCCN2CCOCC2)c(Cl)c1` yielded an inhibition of -7.9%. With `O=C(CSc1nnc(Nc2ccccc2F)s1)NC1CCCC1` the inhibition was 12.9%. `CC(=O)Nc1ccc(SCC(=O)Nc2ccccc2Oc2ccccc2)cc1` gave an inhibition of -7.41%. In the case of `CCCCN(C(=O)C1CCC1)c1c(N)n(Cc2ccccc2)c(=O)[nH]c1=O`, the inhibition is reported as -6.33%. Compound `CC(=O)N(CC1CCCO1)C1(C(=O)NC2CCCC2)CCCCC1` (stereo not drawn) has an inhibition of -1.19%. For `C#CCOCCOCCOCCNc1nc(N2CCN(C(=O)[C@H](CCCCN)n3cc(CCC(=O)O)nn3)CC2)nc(N2CCN(C(=O)[C@H](CCCCN)n3cc(CC(C)O)nn3)CC2)n1` (stereo partly drawn), the inhibition was -5%. Work on `O=C(C(Cl)Cl)N1CCN(c2ccccn2)CC1` yielded an inhibition of 1.9%. Work on `CSCC(=O)N1CCCC(C(=O)c2cc(F)ccc2F)C1` (stereo not drawn) yielded an inhibition of -7.86%. In the case of `CCc1ccccc1NC(=S)N(CCN1CCCCCC1)Cc1ccco1`, the inhibition is reported as -0.524%. Compound `Cc1ccc(C(=O)Nc2ncccc2C)cc1S(=O)(=O)N1CCOCC1` has an inhibition of -29.3%. Work on `Cc1n[nH]c(=O)c2c(NC(=O)COC(=O)c3ncc(Cl)c(Cl)c3Cl)oc(C)c12` yielded an inhibition of -6.33%. Compound `O=[N+]([O-])c1ccc(N2CCN(CC(O)COc3ccccc3)CC2)cc1` (stereo not drawn) has an inhibition of -9.55%. Work on `C=CCSc1ccc(S(=O)(=O)N2CCN(C)CC2)cn1` yielded an inhibition of 6.94%. In the case of `Cc1cccc(C(=O)NNC(=O)CSc2nnc(C(C)C)n2C)c1`, the inhibition is reported as 41.8% (active). `CC1CCCCN1C(=O)CCS(=O)(=O)Cc1ccccc1` (stereo not drawn) gave an inhibition of 3.72%. With `Cc1ccc(C)c(C(=O)COC(=O)Cn2[nH]c(=O)c3ccccc3c2=O)c1` the inhibition was -1.59%. `CC(NC(=O)c1ccc(S(=O)(=O)Nc2ccccc2)cc1)c1ccc(S(N)(=O)=O)cc1` (stereo not drawn) was tested, and the inhibition was 11.4%. In the case of `O=C(C1CC(=O)N(c2ccc(Br)cc2)C1)N1CCCC1` (stereo not drawn), the inhibition is reported as -3.05%. With `O=C(CN1C(=O)CCC1=O)Nc1ccc(S(=O)(=O)N2CCOCC2)cc1` the inhibition was 10.1%. `Cc1nc(N2CCN(c3ccccn3)CC2)c2c(C)c(C(=O)Nc3ccc(F)cc3)sc2n1` showed an inhibition of 8.07%. In the case of `Cn1c(SCC(=O)Nc2ccc(N3CCOCC3)cc2)nnc1C(F)(F)F`, the inhibition is reported as 6.16%. `S=C(Nc1cccc(Cl)c1)Nc1ccc2cn[nH]c2c1` gave an inhibition of -2.72%. `CCOc1ccc2oc(C(=O)N(CC)CC(=O)Nc3ccc(NC(C)=O)cc3)c(C)c2c1` showed an inhibition of -21.5%. `CC(C)CN(C(=O)c1ccc2c(c1)OCO2)C1CCS(=O)(=O)C1` (stereo not drawn) was tested, and the inhibition was -6.59%. `CCc1ccccc1OCC(=O)Nc1ccc(C)c(S(=O)(=O)N2CCCCCC2)c1` gave an inhibition of -4.67%. Work on `CCC[C@H]1CCCC/C=C\CCCC(=O)OCCN1C(=O)OC(C)(C)C` yielded an inhibition of -5.66%. With `Cc1ccc(-n2nc(C)c(/C=N/NC(=O)c3cccs3)c2Cl)cc1` the inhibition was 32.5% (active). Work on `Cc1cc(C)cc(NC(=S)NCc2ccc(F)cc2)c1` yielded an inhibition of 17.7%. `CCCCN(C(=O)C1=NN(c2cc(C)ccc2C)C(=O)CC1)c1c(N)n(CCC)c(=O)[nH]c1=O` was tested, and the inhibition was -7.61%. `COC(=O)c1ccc(CN(c2ccccc2OC)S(=O)(=O)c2cccs2)o1` was tested, and the inhibition was 36% (active). For `Fc1ccc(CNCc2ccc(Br)cc2)cc1`, the inhibition was 48.7% (active). `O=C(Nc1cccc(-c2nnc(-c3ccccc3)o2)c1)C1CCCO1` (stereo not drawn) was tested, and the inhibition was 63% (active). For `CCCNC(=O)NC(=O)COC(=O)CC(NC(N)=O)c1ccc(Cl)cc1` (stereo not drawn), the inhibition was -5.2%. In the case of `CCCc1nc2ccccc2c(C(=O)OCC(=O)c2ccc3c(c2)NC(=O)CO3)c1CC`, the inhibition is reported as -8.13%. For `CC(C)C[C@H](NC(=O)Nc1cccc(C(F)(F)F)c1)C(=O)O`, the inhibition was 7.87%. `COc1cccc(C2=CC(=O)C[C@H](c3ccc(F)cc3)C2)c1OC` was tested, and the inhibition was 2.64%. `CCC(C)N(C(=O)CSc1ncnc2c1cnn2-c1ccccc1)C1CCS(=O)(=O)C1` (stereo not drawn) gave an inhibition of 1.86%. In the case of `CCCCCCSc1nsc(N)n1`, the inhibition is reported as 51.1% (active). `NS(=O)(=O)c1ccc(CNC(=O)c2cccc(Oc3ccccc3)c2)cc1` gave an inhibition of 9.32%.
